The source made the active and inactive calls. The calls were made as follows: active = hit-call score of the fitted dose curve at least 0.9, where 1 is the maximum; inactive = score below 0.9.
These compounds were tested on KRT18 (gene 3875) (assay: BSK_BE3C_Keratin818: BioMAP Diversity Plus: BE3C Assay for Keratin 818 Biomarker Activity (AID 2284282)). Conditions: primary human bronchial epithelial cells.
Summary of the method: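 BE3C: human bronchial epithelial primary cells, 24 h exposure, Keratin 8/18 ELISA; DMSO = negative control/baseline; cytotoxicity by parallel SRB stain (0.1% SRB after 10% TCA fixation, 560 nm).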
With `C=C(C)C(=O)OCC(F)(F)C(F)(F)C(F)(F)F` the outcome was “inactive”.
With `C=CC(F)(F)C(F)(F)C(F)(F)C(F)(F)C(F)(F)C(F)(F)C(F)(F)C(F)(F)C=C` the outcome was “inactive”.
For `C=C(C)C(=O)OCC(F)(F)C(F)(F)C(F)(F)C(F)(F)C(F)(F)C(F)(F)C(F)(F)F`, the outcome was “inactive”.
`Cc1ccc(S(=O)(=O)OCC(F)(F)C(F)(F)C(F)(F)C(F)(F)C(F)(F)C(F)F)cc1` was tested, and the outcome was “inactive”.
`FC(F)(F)C(F)(F)CNCC(F)(F)C(F)(F)F` was tested, and the outcome was “inactive”.
In the case of `FC(F)(F)C(F)(F)C(F)(F)N(C(F)(F)C(F)(F)C(F)(F)F)C(F)(F)C(F)(F)C(F)(F)F`, the outcome was “inactive”.
With `OCC(F)(F)C(F)(F)C(F)(F)C(F)(F)C(F)(F)C(F)(F)F` the outcome was “inactive”.
`CC(C)(C)C(=O)CC(=O)C(F)(F)C(F)(F)C(F)(F)F` was tested, and the outcome was “inactive”.
In the case of `FC(F)(F)C(F)(F)C(F)(F)C(F)(F)C(F)(F)C(F)(F)C(F)(F)Br`, the outcome was “inactive”.
`CCO[Si](CCC(F)(F)C(F)(F)C(F)(F)C(F)(F)C(F)(F)C(F)(F)F)(OCC)OCC` was tested, and the outcome was “inactive”.
For `FC(F)(F)C(F)(F)C(F)(F)C(F)(F)CCI`, the outcome was “inactive”.
In the case of `FC(F)(F)C(F)(F)C(F)(F)C(F)(F)C(F)(F)C(F)(F)C(F)(F)C(F)(F)F`, the outcome was “inactive”.
In the case of `FC(F)(F)C(F)(F)C(F)(F)C(F)(F)C(F)(F)C(F)(F)C(F)(F)C(F)(F)CCS`, the outcome was “inactive”.
For `O=C(O)C(F)(F)C(F)(F)C(F)(F)C(F)(F)C(F)(F)C(F)(F)C(F)(F)C(F)(F)C(F)(F)C(F)(F)C(F)(F)C(F)(F)F`, the outcome was “inactive”.
With `OCC(F)(F)C(F)(F)C(F)(F)F` the outcome was “inactive”.
